# Measurements reported in PubChem BioAssay (EPA / NIEHS).
# More than one record can exist for a structure, and the calls need not agree. The source made the active and inactive calls. The calls were made as follows: active = hit-call score of the fitted dose curve at least 0.9, where 1 is the maximum; inactive = score below 0.9.
# Columns and labels:
# [1] = read-out: Vascular endothelial growth factor receptor 2 (Homo sapiens) (UniProt P35968); experiment: BSK_4H_VEGFRII: BioMAP Diversity Plus: 4H Assay for Vascular endothelial growth factor receptor 2 (VEGFR2) Biomarker Activity (AID 2283031); details: primary human endothelial cells (HUVEC); actives raise or lower the signal;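 as to AC50: cell-surface VEGFR2 protein level quantified by ELISA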
# Method in brief: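 VEGFRII levels on human vascular endothelial primary cells were determined by ELISA at 24 hours post-dosing, with gain- or loss-of-signal fitted against DMSO controls.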
# [2] = read-out: Human Leukocyte Antigen - DR isotype (HLADR), HLA-DRA (gene 3122); experiment: BSK_BE3C_HLADR: BioMAP Diversity Plus: BE3C Assay for Human Leukocyte Antigen - DR isotype (HLADR) Biomarker Activity (AID 2283032); details: primary human bronchial epithelial cells; actives raise or lower the signal
# Method in brief: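 Chemicals are dosed onto BE3C bronchial epithelial cultures of human origin and left 24 h. HLA-DR is then measured by ELISA, and the endpoint is fitted in both directions using DMSO as the activity baseline.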
# [3] = read-out: Vascular cell adhesion molecule 1 (VCAM1), VCAM1 (gene 7412); experiment: BSK_4H_VCAM1: BioMAP Diversity Plus: 4H Assay for Vascular cell adhesion molecule 1 (VCAM1) Biomarker Activity (AID 2283033); details: primary human endothelial cells (HUVEC); actives raise or lower the signal;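 as to outcome: cell-surface VCAM-1 protein measured by ELISA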
# Method in brief: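 Chemicals are added to primary human umbilical vein endothelial cells. After 24 h, VCAM-1 levels are measured by ELISA. Values come from bidirectional fitting referenced to DMSO.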
# [4] = read-out: Interferon-gamma inducible Protein 10 (IP10), CXCL10 (gene 3627); experiment: BSK_BE3C_IP10: BioMAP Diversity Plus: BE3C Assay for Interferon-gamma inducible Protein 10 (IP10) Biomarker Activity (AID 2283034); details: primary human bronchial epithelial cells; actives raise or lower the signal
# Method in brief: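 IP-10 quantified by ELISA serves as the endpoint. Cells: primary human bronchial epithelium, read 24 h after compound addition. Activity is derived by bidirectional fitting with DMSO as negative control.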
# [5] = read-out: Monokine induced gamma interferon (MIG), CXCL9 (gene 4283); experiment: BSK_BE3C_MIG: BioMAP Diversity Plus: BE3C Assay for Monokine induced gamma interferon (MIG) Biomarker Activity (AID 2283035); details: primary human bronchial epithelial cells; actives raise or lower the signal;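 as to outcome: MIG protein measured by ELISA in BE3C cultures after 24 h of dosing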
# Method in brief: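 hu bronchial epithelial 1° cells, 24 h cpd; MIG by ELISA; bidirectional fit, DMSO = baseline.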
# [6] = read-out: Transforming growth factor beta 1 (TGFb1), TGFB1 (gene 7040); experiment: BSK_BE3C_TGFb1: BioMAP Diversity Plus: BE3C Assay for Transforming growth factor beta 1 (TGFb1) Biomarker Activity (AID 2283036;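 as to outcome: TGF-b1 protein level measured by ELISA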); details: primary human bronchial epithelial cells; actives raise or lower the signal
# Method in brief: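 Bronchial epithelial primary cells are treated with test chemical, then TGF-b1 is quantified by ELISA after 24 hours. Values derive from bidirectional fitting against DMSO, with cytotoxicity checked by SRB staining in parallel cultures.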
# [7] = read-out: Plasminogen activator inhibitor-1 (PAI1), SERPINE1 (gene 5054); experiment: BSK_BE3C_PAI1: BioMAP Diversity Plus: BE3C Assay for Plasminogen activator inhibitor-1 (PAI1) Biomarker Activity (AID 2283037); details: primary human bronchial epithelial cells; actives raise or lower the signal
# Method in brief: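 Values derive from bidirectional fitting against DMSO baseline of PAI-1 levels, measured by ELISA in human bronchial epithelial cells 24 h after compound addition.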
# [8] = read-out: urokinase plasminogen activator (uPA), PLAU (gene 5328); experiment: BSK_BE3C_uPA: BioMAP Diversity Plus: BE3C Assay for urokinase plasminogen activator (uPA) Biomarker Activity (AID 2283038); details: primary human bronchial epithelial cells; actives raise or lower the signal;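 as to outcome: uPA protein level quantified by ELISA in cell cultures; uPA read one day after compound addition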
# Method in brief: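 Measured by ELISA: uPA from human primary bronchial epithelial cells 24 h after chemical treatment. Values derive from bidirectional curve fitting with DMSO serving as negative control. Total protein by SRB staining in parallel wells flagged overt cytotoxicity.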
# [9] = read-out: Urokinase-type plasminogen activator receptor (uPAR), PLAUR (gene 5329); experiment: BSK_BE3C_uPAR: BioMAP Diversity Plus: BE3C Assay for Urokinase-type plasminogen activator receptor (uPAR) Biomarker Activity (AID 2283039); details: primary human bronchial epithelial cells; actives raise or lower the signal;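 as to outcome: uPAR protein level measured by ELISA on the cells; cells exposed to compound for one day before measurement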
# Method in brief: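 Steps: dose human primary bronchial epithelial cells, incubate 24 h, measure uPAR by ELISA, then fit gain- or loss-of-signal response bidirectionally relative to DMSO.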
# [10] = read-out: Interleukin-6 (IL6), IL6 (gene 3569); experiment: BSK_CASM3C_IL6: BioMAP Diversity Plus: CASM3C Assay for Interleukin-6 (IL6) Biomarker Activity for (AID 2283040); details: primary human coronary artery smooth muscle cells; actives raise or lower the signal
Structure (SMILES),outcome [1],outcome [2],outcome [3],outcome [4],outcome [5],outcome [6],outcome [7],outcome [8],outcome [9],outcome [10],AC50 [2],AC50 [8],AC50 [10],AC50 [7],AC50 [3],AC50 [4],AC50 [1],AC50 [5],AC50 [6],AC50 [9]
N#Cc1ccc(CC(=NNC(=O)Nc2ccc(OC(F)(F)F)cc2)c2cccc(C(F)(F)F)c2)cc1,inactive,inactive,inactive,inactive,inactive,inactive,inactive,inactive,inactive,inactive,,,,,,,,,,
O=C(O)C[C@H](O)C[C@H](O)/C=C/c1c(C2CC2)nc2ccccc2c1-c1ccc(F)cc1,inactive,,inactive,inactive,inactive,inactive,inactive,,inactive,,0.028 µM (active),1.7 µM (active),0.0041 µM (active),,,,,,,
CCn1c2ccccc2c2cc(N)ccc21,inactive,,inactive,inactive,inactive,inactive,,inactive,inactive,inactive,2.24 µM (active),,,3.97 µM (active),,,,,,
CCCCC(CC)COCCC#N (stereo not given),inactive,inactive,inactive,inactive,inactive,inactive,inactive,inactive,inactive,inactive,,,,,,,,,,
CC[Si](OC(C)=O)(OC(C)=O)OC(C)=O,inactive,inactive,inactive,inactive,inactive,,inactive,inactive,inactive,inactive,,,,,0.195 µM (active),,,,,
O=C(O)c1cn(C2CC2)c2cc(N3CCNCC3)c(F)cc2c1=O,inactive,inactive,inactive,inactive,inactive,inactive,inactive,inactive,inactive,inactive,,,,,,,,,,
Cc1ccc2n[nH]nc2c1,inactive,inactive,inactive,inactive,inactive,inactive,inactive,inactive,inactive,inactive,,,,,,,,,,
CCCCC(CC)COC(=O)/C=C\C(=O)OCC(CC)CCCC (stereo not given),inactive,inactive,inactive,inactive,inactive,inactive,inactive,inactive,inactive,inactive,,,,,,,,,,
C=C[Si](OCC)(OCC)OCC,inactive,inactive,inactive,inactive,inactive,inactive,inactive,inactive,inactive,inactive,,,,,,,,,,
CCCCCCCCCC=O,inactive,,inactive,,inactive,inactive,inactive,inactive,inactive,inactive,20 µM (active),,,,,20 µM (active),,,,
C=C(C)C(=O)O[C@H]1C[C@@H]2CC[C@@]1(C)C2(C)C,,,,,,,,,,,20 µM (active),20 µM (active),13 µM (active),20 µM (active),10.1 µM (active),33.2 µM (active),5.29 µM (active),30.4 µM (active),26.4 µM (active),32.2 µM (active)
CC(C)c1ccc(C(C)C)cc1,,,,,inactive,inactive,inactive,inactive,,,30.8 µM (active),,20 µM (active),,35.1 µM (active),30.9 µM (active),33.3 µM (active),,,20 µM (active)
CC(=O)/C=C/C1=C(C)CCCC1(C)C,inactive,inactive,inactive,inactive,inactive,inactive,inactive,inactive,inactive,inactive,,,,,,,,,,
O=C(O)c1ccc([N+](=O)[O-])cc1,inactive,inactive,inactive,inactive,inactive,inactive,inactive,inactive,inactive,inactive,,,,,,,,,,
CC1COc2ccccc2N1C(=O)C(Cl)Cl (stereo not given),inactive,,,,inactive,inactive,,,inactive,,7.78 µM (active),0.016 µM (active),8.9 µM (active),3.97 µM (active),8.19 µM (active),12.2 µM (active),,,,
CCCCC/C=C/C=C/C=O,,,,,,inactive,inactive,,inactive,inactive,20 µM (active),31.3 µM (active),,,33.3 µM (active),28.4 µM (active),20 µM (active),34.3 µM (active),,
C#C[C@]1(O)CC[C@H]2[C@@H]3CCC4=Cc5oncc5C[C@]4(C)[C@H]3CC[C@@]21C,inactive,inactive,,,inactive,inactive,inactive,inactive,inactive,inactive,,,,,30.1 µM (active),31.2 µM (active),,,,
CN(CCOc1ccc(CC2SC(=O)NC2=O)cc1)c1ccccn1 (stereo not given),inactive,,,,inactive,inactive,,inactive,,inactive,20 µM (active),,,0.21 µM (active),8.46 µM (active),11 µM (active),,,,3.97 µM (active)
O=C(O)c1cn(-c2ccc(F)cc2)c2cc(N3CCNCC3)c(F)cc2c1=O,inactive,inactive,inactive,inactive,inactive,inactive,inactive,inactive,inactive,inactive,,,,,,,,,,
CC(=O)Nc1ccccc1O,inactive,inactive,inactive,inactive,inactive,inactive,inactive,inactive,inactive,inactive,,,,,,,,,,
CCCCCCCCCCCCCCCCCC(=O)OCC(CC)CCCC (stereo not given),inactive,inactive,inactive,inactive,inactive,inactive,,inactive,inactive,inactive,,,,0.25 µM (active),,,,,,
CNC[C@H](O)c1cccc(O)c1,inactive,inactive,inactive,inactive,inactive,inactive,inactive,inactive,inactive,inactive,,,,,,,,,,
CC(=O)O[C@]1(C(C)=O)CC[C@H]2[C@@H]3C[C@H](C)C4=CC(=O)CC[C@]4(C)[C@H]3CC[C@@]21C,inactive,,inactive,inactive,inactive,inactive,inactive,inactive,inactive,,10 µM (active),,0.0082 µM (active),,,,,,,
COC(=O)c1ccc(C)cc1,inactive,inactive,inactive,inactive,inactive,inactive,inactive,inactive,inactive,inactive,,,,,,,,,,
CCc1c(C)cc(N)c(CC)c1N,inactive,inactive,inactive,inactive,inactive,inactive,inactive,inactive,inactive,inactive,,,,,,,,,,
